PubChem BioAssay (EPA / NIEHS)
Results filed as inconclusive are left out. The source made the active and inactive calls. Rule for the calls, unless noted: active = hit-call score of the fitted dose curve at least 0.9, where 1 is the maximum; inactive = score below 0.9.

Legend:
[1] = ACEA_ER_80hr: ACEA Biosciences xCELLigence Real-Time Cell Analysis on Estrogen Receptor Agonism for Proliferation (AID 2282667; active = hit-call score of the fitted dose curve at least 0.9, where 1 is the maximum); settings: T47D proliferation, impedance (xCELLigence), 80 h
Outline: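 Impedance readout (RT-CES) of T47D proliferation at 80 h post-dose; gain of signal vs DMSO baseline. Compounds: 8 conc, 1:4 serial, top 100 uM final, ≤0.5% DMSO; biological duplicate.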

[2] = APR_HepG2_CellCycleArrest_24hr: Apredica 24-hour HepG2 Assay for Cell Cycle Arrest (AID 2282905); settings: imaging, actives raise or lower the signal;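 note: cell cycle arrest scored as ratio of 2N to 4N nuclear DNA content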
Outline: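 Readout: Hoechst 33342 nuclear DNA content by high-content fluorescent imaging, six images/well, 20x. Human HepG2 liver cells, 24 hr compound exposure, 0.39–200 uM, final DMSO 0.5% v/v. Gain or loss fitted relative to DMSO baseline.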

[3] = APR_HepG2_NuclearSize_24hr: Apredica 24-hour HepG2 Assay for Nuclear Size (AID 2282907); settings: high-content imaging, actives raise or lower the signal
Outline: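 Read-out: nuclear diameter from Hoechst 33342 (2 ug/mL) imaging of fixed HepG2 cells, 20x, six fields/well. Compounds ran at 0.39–200 uM for 24 hr, 0.5% DMSO final. Gain or loss was fitted bidirectionally relative to the DMSO baseline.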

[4] = APR_HepG2_CellLoss_24hr: Apredica 24-hour HepG2 Assay for Cell Loss (AID 2282908); settings: high-content imaging
Outline: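 Read-out: Hoechst 33342-stained nuclei counted by automated fluorescence imaging after formaldehyde fixation and Triton permeabilization. Ten concentrations, 0.39 to 200 uM, duplicate wells, 0.5% DMSO final. Gain or loss of signal fitted relative to DMSO baseline.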

[5] = APR_HepG2_MitoticArrest_24hr: Apredica 24-hour HepG2 Assay for Mitotic Arrest (AID 2282910); settings: high-content imaging, actives raise or lower the signal
Outline: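 High-content imaging of fixed HepG2 cells labeled with Hoechst 33342 and anti-phospho-histone H3, after 24 h treatment. Ten concentrations 0.39 to 200 uM in duplicate, final DMSO 0.5%; changes fitted both directions relative to DMSO.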

[6] = APR_HepG2_MitoMembPot_24hr: Apredica 24-hour HepG2 Assay for Mitochondrial Membrane Potential (AID 2282911); settings: imaging, actives raise or lower the signal
Outline: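 HepG2, 24 hr dosing, 10 concentrations 0.39–200 uM, 0.5% DMSO final. Live-cell MitoTracker Red CMXRos 250 nM 30 min, then 3.7% formaldehyde fix. HCS fluorescence imaging, 20x; bidirectional fit vs DMSO baseline.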

[7] = APR_HepG2_MitoMass_24hr: Apredica 24-hour HepG2 Assay for Mitochondrial Mass (AID 2282912); settings: high-content imaging, actives raise or lower the signal
Outline: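 HepG2, 24 hr dosing, 10 concentrations 0.39–200 uM in duplicate, DMSO 0.5% final. MitoTracker Red CMXRos 250 nM, 30 min pre-fix; 3.7% formaldehyde fix. Imaging-based fluorescence intensity; gain/loss fit vs DMSO baseline.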

[8] = APR_HepG2_p53Act_24hr: Apredica 24-hour HepG2 Assay for p53 Activation (AID 2282913); settings: high-content imaging, actives raise or lower the signal;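 note: p53 protein immunofluorescence averaged per cell in HepG2 with Hoechst nuclei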
Outline: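 Read-out: Cy5 immunofluorescence for p53 in fixed, permeabilized HepG2, imaged by HCS with Hoechst-defined nuclei. Dosing was 24 hr at 0.39–200 uM in 0.5% DMSO. Curves were fitted bidirectionally relative to DMSO.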

[9] = APR_HepG2_CellCycleArrest_72hr: Apredica 72-hour HepG2 Assay for Cell Cycle Arrest (AID 2282914); settings: high-content imaging, actives raise or lower the signal
Outline: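 HepG2, 72 hr exposure, 10-point 0.39–200 uM, duplicate, 0.5% DMSO final. Fix 3.7% formaldehyde 30 min RT, Triton X-100 0.5%, Hoechst 33342 2 ug/mL. ArrayScan 20x, six fields/well; DNA content per nucleus; bidirectional fit vs DMSO.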

SMILES: c1ccc2c(c1)sc1ccccc12
- outcome [1]: inactive

SMILES: Nc1ccc([N+](=O)[O-])cc1Cl
- outcome [1]: inactive

SMILES: O=C(O)CF
- outcome [1]: inactive

SMILES: Nc1ccc2ccccc2c1
- outcome [1]: inactive
- outcome [2]: inactive
- outcome [3]: inactive
- outcome [4]: inactive
- outcome [5]: inactive
- AC50 [6]: 52.5 µM (active)
- outcome [7]: inactive
- outcome [8]: inactive
- AC50 [9]: 88.9 µM (active)

SMILES: CC(Cl)CN(C)C (stereo not given)
- outcome [1]: inactive

SMILES: CNC(=O)Oc1ccc(N(C)C)c(C)c1
- outcome [1]: inactive

SMILES: c1ccc2c(c1)Nc1ccccc1S2
- outcome [1]: inactive
- AC50 [2]: 9.76 µM (active)
- outcome [3]: inactive
- outcome [4]: inactive
- outcome [5]: inactive
- AC50 [6]: 107 µM (active)
- outcome [7]: inactive
- outcome [8]: inactive
- outcome [9]: inactive

SMILES: CCCCc1ccc(O)cc1
- AC50 [1]: 10.5 µM (active)

SMILES: O=C(O)C(F)(F)OC(F)(F)C(F)(F)OC(F)(F)C(=O)O
- outcome [1]: inactive

SMILES: Cc1ccc2c(c1N)C(=O)c1ccccc1C2=O
- outcome [1]: inactive

SMILES: [N-]=[N+]=[N-]
- outcome [1]: inactive
- outcome [2]: inactive
- outcome [3]: inactive
- outcome [4]: inactive
- outcome [5]: inactive
- outcome [6]: inactive
- outcome [7]: inactive
- outcome [8]: inactive
- outcome [9]: inactive

SMILES: FC(F)(F)c1ccc(Cl)cc1
- outcome [1]: inactive

SMILES: O=P1(N(CCCl)CCCl)NCCCO1 (stereo not given)
- AC50 [1]: 3.97 µM (active)
- outcome [2]: inactive
- outcome [3]: inactive
- outcome [4]: inactive
- outcome [5]: inactive
- outcome [6]: inactive
- outcome [7]: inactive
- outcome [8]: inactive
- outcome [9]: inactive

SMILES: CCN(CC)c1ccccc1
- outcome [1]: inactive
- outcome [2]: inactive
- outcome [3]: inactive
- outcome [4]: inactive
- outcome [5]: inactive
- outcome [6]: inactive
- outcome [7]: inactive
- outcome [8]: inactive
- outcome [9]: inactive

SMILES: CCOC(=O)c1ccccc1C(=O)OCC
- outcome [1]: inactive
- outcome [2]: inactive
- outcome [3]: inactive
- outcome [4]: inactive
- outcome [5]: inactive
- outcome [6]: inactive
- outcome [7]: inactive
- outcome [8]: inactive
- outcome [9]: inactive

SMILES: COP(=O)(CCC(=O)NCO)OC
- outcome [1]: inactive

SMILES: CCCCC(CC)COC(=O)c1c(Br)c(Br)c(Br)c(Br)c1C(=O)OCC(CC)CCCC (stereo not given)
- outcome [1]: inactive
